HP1b chromo inh = blocks HP1-beta chromodomain binding to methylated histone tails | P83916 | AlphaScreen HP1-beta / biotin-H3K9me3 peptide binding | Potency, µM (top dose mostly 114 µM), without a hit: at the top dose activity change, negative = inhibition, actives largely listed as inhibitors | 0.56% of 390,000 active | AID 540317; further: nearly all actives have a fitted effect of over 70% in size
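Compound inhibition of the preformed complex between 50 nM HP1-beta and 50 nM biotinylated H3K9me3 peptide was read by AlphaScreen. Buffer was PBS pH 7.4 with 0.01% Tween-20. Incubations ran 30 min at room temperature, with 10 ug/mL donor/acceptor beads.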
L3MBTL1 block = L3MBTL1 (human) inhibition | Q9Y468 | AlphaScreen L3MBTL1–H3K9me1 peptide binding | Potency, µM (titrated, usually from 57.1 µM), for inactives: at the top dose activity, negative = inhibition, most hits filed as inhibitors | 0.66% of 230,000 active | AID 485360; further: on the % scale 0 is the no-effect control and ±100 the full control effect; nearly all actives have a fitted effect of over 60% in size
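Displacement of a biotinylated histone H3(1-15) peptide monomethylated at Lys9 (75 nM) from L3MBTL1 (50 nM) was measured by AlphaScreen after a 30 min room-temperature compound incubation; cefsulodin titration served as intraplate control.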
JMJD2A Tudor inh = blocks the human JMJD2A Tudor domain; AlphaScreen JMJD2A-Tudor / H3K4me3 peptide binding; AID 504339; Potency, µM (series often up to 114 µM), without a hit: at the top dose activity change, negative = inhibition, usual class: inhibitors; 4.4% of 390,000 active; O75164; further: on the % scale 0 is the no-effect control and ±100 the full control effect; nearly all actives have a fitted effect of over 50% in size
Target sequence (O75164 whole entry, looked up, the tested form may be a part): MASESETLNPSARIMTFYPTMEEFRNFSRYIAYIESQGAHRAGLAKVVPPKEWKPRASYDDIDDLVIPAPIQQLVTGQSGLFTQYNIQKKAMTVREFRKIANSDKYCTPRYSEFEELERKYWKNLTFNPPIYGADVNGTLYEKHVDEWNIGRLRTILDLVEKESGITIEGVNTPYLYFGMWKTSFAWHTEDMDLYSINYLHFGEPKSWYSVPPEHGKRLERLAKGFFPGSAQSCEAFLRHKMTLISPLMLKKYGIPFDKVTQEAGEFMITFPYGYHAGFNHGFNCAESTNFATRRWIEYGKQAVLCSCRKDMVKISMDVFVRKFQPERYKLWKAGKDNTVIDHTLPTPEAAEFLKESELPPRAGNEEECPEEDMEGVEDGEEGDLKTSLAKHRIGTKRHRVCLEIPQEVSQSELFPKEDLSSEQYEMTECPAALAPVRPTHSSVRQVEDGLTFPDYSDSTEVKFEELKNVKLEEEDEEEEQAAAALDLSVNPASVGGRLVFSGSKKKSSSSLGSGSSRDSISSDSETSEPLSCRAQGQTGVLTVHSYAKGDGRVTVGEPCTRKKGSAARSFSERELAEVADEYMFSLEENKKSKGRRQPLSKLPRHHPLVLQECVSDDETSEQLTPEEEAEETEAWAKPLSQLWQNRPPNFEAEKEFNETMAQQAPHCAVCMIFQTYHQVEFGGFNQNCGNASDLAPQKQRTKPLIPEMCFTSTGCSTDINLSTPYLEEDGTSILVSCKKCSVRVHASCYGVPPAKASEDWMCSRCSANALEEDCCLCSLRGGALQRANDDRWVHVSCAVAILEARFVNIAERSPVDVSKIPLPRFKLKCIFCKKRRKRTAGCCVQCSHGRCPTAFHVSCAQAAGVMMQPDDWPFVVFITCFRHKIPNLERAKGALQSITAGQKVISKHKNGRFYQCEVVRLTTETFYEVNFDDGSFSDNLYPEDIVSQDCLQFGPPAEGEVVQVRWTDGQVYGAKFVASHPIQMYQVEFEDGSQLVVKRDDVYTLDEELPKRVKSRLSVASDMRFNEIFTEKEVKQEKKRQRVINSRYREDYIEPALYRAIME
Sfp PPTase inh = Sfp phosphopantetheinyl transferase inhibition. AID 1490. 3.5% of 310,000 active. Q9F4F7. Biochemical Sfp PPTase activity, qHTS. Potency, µM, without a hit: largest response in the series, negative = inhibition, hits mostly inhibitors;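 further: the enzyme is Sfp with the accession as filed and its product quenches rhodamine fluorescence; 0% = enzyme reaction without inhibitor and -100% = no enzyme wells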
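After 15 min at room temperature with compound, 15 nM Sfp received 5 uM rhodamine-CoA plus 12.5 uM BHQ-2-ybbR (50 mM Hepes pH 7.6, 10 mM MgCl2). Rate came from the fluorescence difference over 30 min, ex 525/em 598 nm.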
BAZ2B block = inhibitors of human BAZ2B bromodomain | AlphaScreen BAZ2B-H3K14Ac peptide displacement | Q9UIF8 | Potency, µM (titrated, usually from 114 µM), inactives show top-dose activity change, negative = inhibition, actives largely listed as inhibitors | 4.4% of 360,000 active | AID 504333; further: on the % scale 0 is the no-effect control and ±100 the full control effect; nearly all actives have a fitted effect of over 60% in size
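In this displacement format the biotinylated H3(5-23) peptide acetylated at Lys14 serves as ligand at 50 nM, with BAZ2B at 50 nM in PBS pH 7.4 containing 0.01% Tween-20. Donor and acceptor beads are 10 ug/mL final.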
G9a inh = G9a (human) methyltransferase inhibition | G9a H3K9 monomethylation, AlphaScreen, 2 h | Potency, µM (top dose mostly 102 µM), for inactives: top-dose activity, negative = inhibition, hits mostly inhibitors | 8.8% of 350,000 active | AID 504332; further: on the % scale 0 is the no-effect control and ±100 the full control effect; nearly all actives have a fitted effect of over 75% in size
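Enzyme 20 nM + cpd, 15 min RT; add b-H3K9 pep 500 nM / SAM 20 uM; 2 h RT; anti-H3K9me1 Ab 0.5 ug/mL + SA donor / anti-rabbit acceptor beads 20 ug/mL each, 10 min; AlphaScreen read.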
Numbers without * were called inactive; ? = inconclusive; · = not tested or not shown; [ ] = another dose, or the depositor's remark. In the library only some 12% were active in any assay of this set; here they are far more common. The call rests on the fitted dose curve; in most records, active means well fitted curve in the direction sought with a large enough effect; inconclusive means small, poorly fitted or top-dose-only effect, or another doubt; inactive means no such curve, though single readings can be large; an effect the other way counts as inactive or inconclusive. Potency means the concentration at half of the fitted maximal effect.

SMILES	HP1b chromo inh	L3MBTL1 block	JMJD2A Tudor inh	Sfp PPTase inh	BAZ2B block	G9a inh
Cc1ccc(NC(=O)Nc2cn(C)c(=O)c3ccccc23)c(Cl)c1	39.9%	·	-24.8%	·	1.6%	?
CCOC(=O)c1cc(CNC(=O)c2c(C)oc3c2CCCC3)c(C)o1	-9.2%	-24.2%	-30.0%	-10.5%	?	50.1µM*
Fc1ccccc1COc1ccc(Br)cc1CNCc1ccncc1	40.3%	·	-16.4%	79.4µM*	-13.4%	?
O=C(COC(=O)c1ccc2c(c1)C(=O)N(Cc1ccncc1)C2=O)Nc1ccccc1[N+](=O)[O-]	-19.2%	?	?	-16.6%	-38.7%	-0.6%[59 µM]
CCN1C(=O)N[C@@H](c2ccccc2)C1=O	·	·	·	28.9%	·	13.8%[21.5 µM]
Cc1ccc(-c2csc(NC(=O)CSc3nc4ccccc4c(=O)n3CCCN(C)C)n2)cc1	?	·	44.7µM*	56.2µM*	?	39.8µM*
Cc1c(C(=O)NCC(c2ccc(Cl)cc2)N2CCOCC2)oc2ccccc12 (stereo not given)	29.6%	·	-18.5%	·	-17.9%	-7.0%[59 µM]
CCc1cc[n+](-c2nc([O-])sc2C=O)cc1	31.0%	-3.4%	-17.8%[11.4 µM]	50.1µM*	-34.6%	?
Cc1ccc(-n2nc3ccc(NC(=O)/C=C/c4ccco4)cc3n2)cc1	-15.2%	?	?	?	?	?
CCN1C(=O)/C(=C/N2CCc3ccccc3C2)SC1=S	15.3%	24.9%	-25.5%	-10.3%	15.2%	·
COc1cc(NC(=O)CN2CCN(c3ccc(F)cc3)CC2)cc(OC)c1	44.3%	·	-2.6%	·	-2.9%	5.8%[59 µM]
COC(=O)N1CCC2(CC1)CN(C(=O)Nc1cccc(C#N)c1)C2	·	·	·	9.8%	·	-6.0%[12.7 µM]
COc1ccc2cc(C(c3nnnn3CCc3ccccc3)N3CCC(O)CC3)c(=O)[nH]c2c1 (stereo not given)	22.0%	-1.4%	-7.9%	2.3%	-7.4%	28.4%[0.501 µM]
O=C(N/N=C/C=C/c1ccco1)c1cccc([N+](=O)[O-])c1	35.9%	1.1%	-17.0%	-20.7%	-7.8%	?
Cc1noc(C)c1NC(=O)N(C)C[C@@H]1Oc2c(NC(=O)c3ccncc3)cccc2C(=O)N([C@H](C)CO)C[C@@H]1C	3.7%	-0.5%	35.5µM*	·	·	·
CCC1CN(C(=O)N2CCC(C(=O)NCc3cccc(F)c3)CC2)c2cc(C)ccc2O1 (stereo not given)	-9.7%	·	-24.0%	·	?	?
O=C(O)Cn1nnnc1-c1ccc(F)cc1	17.5%	15.4%	-12.2%	16.7%	6.3%	?
O=[N+]([O-])c1ccc(/C=[N+](\[O-])[C@@H]2CCCC[C@@H]2/[N+]([O-])=C/c2ccc([N+](=O)[O-])o2)o1	-10.3%	·	-35.2%	?	2.51µM*	50.1µM*
CCOC(=O)c1c(NC(=O)c2cc(-c3cccc(O)c3)on2)sc(C(C)=O)c1C	64.4%	6.1%	-35.2%	-3.7%	?	?
O=C(O)CSc1cc(C(=O)c2ccccc2O)cn2c(=O)c3c(-c4ccccc4)csc3nc12	-13.8%[57 µM]	-10.2%	56.2µM*	?	·	?
O=C(C1CCCN(Cc2ccc([N+](=O)[O-])cc2)C1)N1CCCCC1 (stereo not given)	?	·	25.1µM*	-14.7%	56.2µM*	28.2µM*
CCOC(=O)c1ccc(NC(=O)c2cnc3c(-c4ccc(F)cc4)c(C)nn3c2C)cc1	-9.8%	·	-17.3%	·	-3.6%	9.4%[59 µM]
Cn1cccc1CC(=O)N/N=C\c1cccs1	6.4%	-28.4%	-21.6%	0.0%	50.1µM*	·
Cn1c(=O)n(C)c2cc(N3CCCCC3)c(NC(=O)Nc3ccc(Br)cc3)cc21	22.5%	·	-12.3%	·	-10.9%	-9.6%[59 µM]
CC(C)(C)c1nc2ccc(NS(=O)(=O)c3ccc(F)c(F)c3F)cc2[nH]1	47.9%	·	-9.9%	-11.9%	-10.5%	31.6µM*
N#Cc1nc(-c2cccs2)oc1N1CCN(c2ccccc2)CC1	-20.2%	-9.7%	?	15.4%	?	8.91µM*
COc1ccc(S(=O)(=O)N(CC(=O)NC2CC2)C2CCCCC2)cc1Cl	8.9%	·	-8.1%	7.3%	5.7%	-47.8%[12.7 µM]
Cc1ccc(NCc2cccn2-c2nnc(N3CCCCCC3)s2)cc1	-16.1%	·	?	·	-8.3%[57.1 µM]	-34.0%[59 µM]
CCN1CCSc2ccc(C(=O)NCc3ccccc3Br)cc21	19.9%	-8.8%	-23.2%	12.6%	?	-1.0%
